Screens as filed in PubChem.
A selection: hits, their analogues and other compounds. The true share with any hit is near 2.3%.
CHRM1 antagonist = antagonists of human M1 muscarinic receptor; P11229; CHO-K1 hM1, Fluo-8 calcium fluorescence, ACh EC80 antagonist; inhibition, % at 3 µM; actives 1.3% (n = 360,000); AID 588852;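 active = percent inhibition above its own plate's cutoff, namely the mean of that plate's compound wells plus 3 SD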;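 also: peak over basal fluorescence ratio during 140 s after agonist addition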
Target sequence (P11229 whole entry, looked up): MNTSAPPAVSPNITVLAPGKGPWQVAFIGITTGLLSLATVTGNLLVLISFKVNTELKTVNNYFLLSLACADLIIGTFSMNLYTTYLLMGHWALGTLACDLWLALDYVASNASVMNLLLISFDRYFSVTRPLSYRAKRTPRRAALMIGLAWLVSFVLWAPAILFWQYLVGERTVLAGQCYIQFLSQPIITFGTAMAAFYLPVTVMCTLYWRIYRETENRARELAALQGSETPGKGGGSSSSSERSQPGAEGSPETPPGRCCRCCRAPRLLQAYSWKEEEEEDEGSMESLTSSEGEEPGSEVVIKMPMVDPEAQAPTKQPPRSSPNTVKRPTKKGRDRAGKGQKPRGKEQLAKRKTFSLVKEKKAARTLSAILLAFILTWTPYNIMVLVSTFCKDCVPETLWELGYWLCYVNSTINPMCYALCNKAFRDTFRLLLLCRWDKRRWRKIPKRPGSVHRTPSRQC
CHO-K1 Ca antag = M1 antagonist counterscreen hit in parental CHO-K1 cells | ATP-induced calcium, Fluo-8 fluorescence | actives 0.6% (n = 360,000) | AID 602250 | inhibition, % at 3 µM;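 active = inhibition above a per-plate cutoff, the plate's mean sample inhibition plus 3 SD, cut at about 24% in these data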
M1 PAM = human CHRM1 positive allosteric modulation; P11229; CHO-K1 hM1, Fluo-8 calcium fluorescence, ACh EC20; 0% = ACh EC20, 100% = maximal ACh; activation, % at 3 µM; actives 0.088% (n = 360,000); AID 588819; in the data active = activation above about 19%, passing the limit was not always enough
CHO-K1 Ca ag = M1 agonist counterscreen hit in parental CHO-K1 cells | actives 0.48% (n = 360,000) | Fluo-8 calcium fluorescence; scaled to maximal ATP response, vehicle zero | activation, % at 3 µM; in the data active = activation above about 15%;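 also: untransfected CHO-K1 host cells lacking M1 receptor as counterscreen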
M1 ag = activates human CHRM1 receptor; activation, % at 3 µM; actives 0.33% (n = 360,000); CHO-K1 hM1, Fluo-8 calcium fluorescence, agonist mode; 0% DMSO, 100% acetylcholine EC100; P11229;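 active = activation above the run's mean compound activation plus 3 SD, cut at about 16% in these data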;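 also: peak over basal fluorescence ratio within a 140 s kinetic read after compound addition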
CHO-K1 Ca PAM = M1 PAM counterscreen hit in parental CHO-K1 cells; activation, % at 3 µM; actives 0.02% (n = 360,000); ATP EC20, Fluo-8 calcium fluorescence; 0% at ATP EC20, 100% at ATP max;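 active = activation above the run cutoff, the mean activation of all test compounds plus 3 SD, cut at about 40% in these data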;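 also: peak over basal fluorescence ratio in a 140 s read after ATP addition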
A number is an active result.

What do the screens show for `Cc1ccc(O)c(C(=O)c2cc(C#N)c(=O)n(-c3nccs3)c2)c1`?
CHRM1 antagonist: inactive; CHO-K1 Ca antag: inactive; M1 PAM: inactive; CHO-K1 Ca ag: 40.3; M1 ag: 21.8; CHO-K1 Ca PAM: inactive

What do the screens show for `O=S(=O)(c1ccc(Cl)c(Cl)c1)c1snnc1-c1ccccc1`?
CHRM1 antagonist: 75; CHO-K1 Ca antag: inactive; M1 PAM: inactive; CHO-K1 Ca ag: inactive; M1 ag: inactive; CHO-K1 Ca PAM: inactive

How did Cc1ccc(/C=N/NC(=O)c2nnn(-c3nonc3N)c2-c2ccc3c(c2)OCO3)s1 do in these assays?
CHRM1 antagonist: inactive; CHO-K1 Ca antag: inactive; M1 PAM: inactive; CHO-K1 Ca ag: 22; M1 ag: 25; CHO-K1 Ca PAM: inactive

How did OC(COc1ccccc1)CN1CCCCC1 (stereo unspecified) do in these assays?
CHRM1 antagonist: inactive; CHO-K1 Ca antag: inactive; M1 PAM: inactive; CHO-K1 Ca ag: inactive; M1 ag: inactive; CHO-K1 Ca PAM: inactive

How did CN(CCOC(=O)C1c2ccccc2Oc2ccccc21)C(C)(C)C do in these assays?
CHRM1 antagonist: 98.0; CHO-K1 Ca antag: inactive; M1 PAM: inactive; CHO-K1 Ca ag: inactive; M1 ag: inactive; CHO-K1 Ca PAM: inactive

What do the screens show for `Cc1ccc(S(=O)(=O)NNC(=O)c2c(O)c3ccccc3[nH]c2=O)cc1`?
CHRM1 antagonist: inactive; CHO-K1 Ca antag: inactive; M1 PAM: inactive; CHO-K1 Ca ag: 16; M1 ag: inactive; CHO-K1 Ca PAM: inactive

What do the screens show for `CC(O)(c1ccc(F)c(F)c1)c1nc(-c2ccncc2)cs1` (stereo unspecified)?
CHRM1 antagonist: inactive; CHO-K1 Ca antag: inactive; M1 PAM: inactive; CHO-K1 Ca ag: inactive; M1 ag: inactive; CHO-K1 Ca PAM: inactive

Results for Cc1oc(-c2ccccc2F)nc1CS(=O)(=O)CC(=O)NC1CCCC(C)C1C (stereo unspecified) ?
CHRM1 antagonist: inactive; CHO-K1 Ca antag: inactive; M1 PAM: inactive; CHO-K1 Ca ag: inactive; M1 ag: inactive; CHO-K1 Ca PAM: inactive

What do the screens show for `CC1CN(C(=O)COc2ccc3c(-c4ccccc4)cc(=O)oc3c2)CC(C)O1` (stereo unspecified)?
CHRM1 antagonist: 29; CHO-K1 Ca antag: inactive; M1 PAM: inactive; CHO-K1 Ca ag: inactive; M1 ag: inactive; CHO-K1 Ca PAM: inactive

What do the screens show for `COc1ccc([C@@H]2CC(=O)[C@@H]3CN(S(=O)(=O)c4ccc(C)cc4)[C@H](c4ccccc4)C[C@@H]3N2S(=O)(=O)c2ccccc2)cc1`?
CHRM1 antagonist: inactive; CHO-K1 Ca antag: inactive; M1 PAM: inactive; CHO-K1 Ca ag: inactive; M1 ag: inactive; CHO-K1 Ca PAM: inactive

Results for CNC(=O)c1cc2cc(OC)ccc2oc1=O ?
CHRM1 antagonist: inactive; CHO-K1 Ca antag: inactive; M1 PAM: inactive; CHO-K1 Ca ag: inactive; M1 ag: inactive; CHO-K1 Ca PAM: inactive

What do the screens show for `COCCN(C(=O)CSc1nc2ccccc2c(=O)n1C(C)COC)c1c(N)n(Cc2ccccc2)c(=O)[nH]c1=O` (stereo unspecified)?
CHRM1 antagonist: inactive; CHO-K1 Ca antag: inactive; M1 PAM: inactive; CHO-K1 Ca ag: inactive; M1 ag: inactive; CHO-K1 Ca PAM: inactive

What do the screens show for `CC1(C(=O)Nc2cccc3ccccc23)CCN1C(=O)Cc1ccc(Cl)cc1Cl` (stereo unspecified)?
CHRM1 antagonist: inactive; CHO-K1 Ca antag: inactive; M1 PAM: inactive; CHO-K1 Ca ag: inactive; M1 ag: inactive; CHO-K1 Ca PAM: inactive

How did O=C(C[n+]1cccc(Br)c1)c1ccccc1 do in these assays?
CHRM1 antagonist: inactive; CHO-K1 Ca antag: inactive; M1 PAM: inactive; CHO-K1 Ca ag: inactive; M1 ag: inactive; CHO-K1 Ca PAM: inactive

Results for Cn1c2ccccc2c2cc(/C=N/NC(=O)c3cc(O)ccc3O)ccc21 ?
CHRM1 antagonist: 30; CHO-K1 Ca antag: 24; M1 PAM: inactive; CHO-K1 Ca ag: inactive; M1 ag: inactive; CHO-K1 Ca PAM: inactive

What do the screens show for `CC1(C(=O)NCc2cccc3ccccc23)CCN1Cc1cccc2c1OCO2` (stereo unspecified)?
CHRM1 antagonist: inactive; CHO-K1 Ca antag: inactive; M1 PAM: inactive; CHO-K1 Ca ag: inactive; M1 ag: inactive; CHO-K1 Ca PAM: inactive

How did O=C(C1CCC1)N1CCN(c2cccc(C(F)(F)F)c2)CC1 do in these assays?
CHRM1 antagonist: inactive; CHO-K1 Ca antag: inactive; M1 PAM: inactive; CHO-K1 Ca ag: inactive; M1 ag: inactive; CHO-K1 Ca PAM: inactive

How did COc1ccc(N2CCN(c3nc(NCCO)nc(N4CCOCC4)n3)CC2)cc1 do in these assays?
CHRM1 antagonist: inactive; CHO-K1 Ca antag: 27; M1 PAM: inactive; CHO-K1 Ca ag: inactive; M1 ag: inactive; CHO-K1 Ca PAM: inactive

How did COc1cccc(-c2cnc3c(NC=O)cc(-c4ccc(N(C)C)cc4)cn23)c1 do in these assays?
CHRM1 antagonist: inactive; CHO-K1 Ca antag: 25; M1 PAM: inactive; CHO-K1 Ca ag: inactive; M1 ag: inactive; CHO-K1 Ca PAM: inactive

How did O=C(/C=C/c1cccs1)Nc1nccs1 do in these assays?
CHRM1 antagonist: inactive; CHO-K1 Ca antag: inactive; M1 PAM: inactive; CHO-K1 Ca ag: inactive; M1 ag: inactive; CHO-K1 Ca PAM: inactive

Results for COc1cc(NC(=O)COc2ccc([N+](=O)[O-])cc2)ccc1NC(=O)c1ccco1 ?
CHRM1 antagonist: inactive; CHO-K1 Ca antag: inactive; M1 PAM: inactive; CHO-K1 Ca ag: inactive; M1 ag: inactive; CHO-K1 Ca PAM: inactive

How did COc1ccc(NC(=O)CN(C)CC(=O)Nc2sc3c(c2C#N)CCC3)cc1 do in these assays?
CHRM1 antagonist: 33.7; CHO-K1 Ca antag: inactive; M1 PAM: inactive; CHO-K1 Ca ag: inactive; M1 ag: inactive; CHO-K1 Ca PAM: inactive

What do the screens show for `CC[C@@H](C)[C@@H]1CN([C@@H](C)CN2CCC[C@H]2CN2C(N)=NC[C@@H]2Cc2ccccc2)C(=N)N1CCc1ccc(Cl)c(Cl)c1`?
CHRM1 antagonist: 49.1; CHO-K1 Ca antag: inactive; M1 PAM: inactive; CHO-K1 Ca ag: inactive; M1 ag: inactive; CHO-K1 Ca PAM: inactive

Results for CC1=C(C(=O)N(C)C)CC(CC(=O)NCCN2CCOCC2)C(=O)N1CCCN1CCCC1=O (stereo unspecified) ?
CHRM1 antagonist: inactive; CHO-K1 Ca antag: inactive; M1 PAM: inactive; CHO-K1 Ca ag: inactive; M1 ag: inactive; CHO-K1 Ca PAM: inactive

How did O=C(NC1CCCCC1)c1cccc(NC(=O)c2ccccc2Cl)c1 do in these assays?
CHRM1 antagonist: inactive; CHO-K1 Ca antag: inactive; M1 PAM: inactive; CHO-K1 Ca ag: inactive; M1 ag: inactive; CHO-K1 Ca PAM: inactive

Results for COc1cc(C)c(Br)cc1S(=O)(=O)NCCCN1CCOCC1 ?
CHRM1 antagonist: inactive; CHO-K1 Ca antag: inactive; M1 PAM: inactive; CHO-K1 Ca ag: 19.8; M1 ag: inactive; CHO-K1 Ca PAM: inactive
